High-throughput results: PubChem BioAssay, National Center for Advancing Translational Sciences (NCATS)
DT40 TDP1 no CPT: qHTS for Inhibitors of human tyrosyl-DNA phosphodiesterase 1 (TDP1): qHTS in cells in absence of CPT | DT40 Tdp1-/- hTDP1 cells, no CPT, ATP luminescence, 48 h | Potency, µM (highest dose often 46.2 µM), for the others: at the highest dose activity change, negative = growth inhibition, most hits filed as inhibitors | hit rate 15% among 420,000; also: potency is read from the fitted curve at half-maximal effect; nearly all actives have a fitted effect of over 55% in size
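DT40 Tdp1-/-;hTDP1 cells, no CPT (DMSO vehicle only), 400 cells/well; compounds pin-transferred; ≥48 hr, 37 °C; CellTiter-Glo 30 min RT dark, luminescence read.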
Gal4-VP16 FLuc: Gal4-VP16 reporter inhibition counter-screen | AID 2546 | hit rate 3.5% among 310,000 | Drosophila S2 Gal4-VP16 UAS-luciferase, luminescence, 20 h | Potency, µM (top dose mostly 53.6 µM), for inactives: at the top dose activity, negative = inhibition, usual class: inhibitors;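 also: Gal4-VP16 expression switched on by copper sulfate through the metallothionein promoter; potency is read from the fitted curve at half-maximal effect; nearly all actives have a fitted effect of over 50% in size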
TDP1 cell CPT: growth inhibition of DT40 Tdp1-/-;hTDP1 cells with camptothecin (screen for TDP1 inhibitors). chicken DT40 Tdp1-/-;hTDP1 cells + 20 nM CPT, ATP luminescence, 48 h. Potency, µM (titrated, usually from 46.2 µM), inactives show at the highest dose activity change, negative = growth inhibition, hits mostly inhibitors. hit rate 12% among 420,000; also: potency is read from the fitted curve at half-maximal effect; nearly all actives have a fitted effect of over 55% in size
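Chicken DT40 Tdp1-/- cells stably complemented with human TDP1 were seeded at 400 cells/well in medium containing 20 nM camptothecin, exposed to pin-transferred compounds, and grown at 37 °C for at least 48 hr. Viability was read as ATP luminescence.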
IL-1B inflam inh: blocks inflammasome-driven IL-1 beta release. AID 743279. activity change, % at 57.5 µM. hit rate 4.7% among 360,000. THP-1 LPS/ATP IL-1B secretion, AlphaLISA, 16 h; hits give low values; in the data active = activity change below about -50%; inconclusive = mostly about -30% to -49%
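THP-1 cells pretreated 1 hr with compounds (up to 57.5 uM final), then stimulated with LPS (250 ng/mL final) plus ATP (1.25 mM final); secreted IL-1B measured by AlphaLISA after 16 hr, decreased signal indicating inhibition.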
LDHA inh: blocks human lactate dehydrogenase A. P00338. purified LDHA, NADH/diaphorase-resazurin fluorescence; hits give low values. activity change, % (values are at about 110 or 230 µM). hit rate 0.15% among 480,000; in the data active = activity change below about -30%; inconclusive = mostly about -25% to -30%;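 also: plate controls were DMSO wells for no effect and wells without enzyme for full effect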
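Remaining NADH was detected by diaphorase (0.133 mg/mL) converting 37 µM resazurin to fluorescent resorufin, read at 0 and 20 minutes. The preceding 5-minute room-temperature reaction used 2 nM LDHA, 0.2 mM sodium pyruvate and 0.06 mM NADH at pH 7.4.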
RORgamma inh: ROR gamma (mouse) transcription inhibition; Drosophila S2 Gal4-RORgamma UAS-luciferase reporter, 20 h; Potency, µM (series often up to 53.6 µM), inactives show at the highest dose activity change, negative = inhibition, hits mostly inhibitors; AID 2551; P51450; hit rate 5.4% among 310,000; also: potency is read from the fitted curve at half-maximal effect; nearly all actives have a fitted effect of over 60% in size
Target sequence (P51450 whole entry, looked up, the tested form may be a part): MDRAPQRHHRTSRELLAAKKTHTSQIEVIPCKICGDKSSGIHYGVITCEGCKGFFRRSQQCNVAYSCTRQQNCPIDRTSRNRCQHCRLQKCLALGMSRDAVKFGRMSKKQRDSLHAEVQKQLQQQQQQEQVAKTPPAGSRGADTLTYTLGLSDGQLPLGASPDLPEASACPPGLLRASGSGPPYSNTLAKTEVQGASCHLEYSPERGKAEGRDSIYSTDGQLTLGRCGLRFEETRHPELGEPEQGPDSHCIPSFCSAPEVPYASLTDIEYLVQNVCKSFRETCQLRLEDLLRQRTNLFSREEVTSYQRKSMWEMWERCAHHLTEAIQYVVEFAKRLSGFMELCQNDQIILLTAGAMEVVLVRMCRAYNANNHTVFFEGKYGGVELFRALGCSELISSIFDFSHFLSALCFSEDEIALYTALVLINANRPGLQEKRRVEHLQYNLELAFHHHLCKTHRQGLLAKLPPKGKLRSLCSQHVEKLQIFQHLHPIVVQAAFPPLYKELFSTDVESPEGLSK
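Using a luciferase readout, inhibitors were identified by reduced reporter activity in Drosophila cells coexpressing a copper-inducible Gal4–ROR gamma fusion and UAS-driven Photinus luciferase, incubated 20 hr after 700 uM copper sulfate.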
Starred values were filed as active, the others as inactive; [ ] = dose if it differs, or a comment. An excerpt weighted towards active compounds, which were near 18% of everything screened. Unless noted, calls follow the shape of the dose curve; as a rule, active = well fitted curve in the direction sought with a large enough effect; inconclusive = small, poorly fitted or top-dose-only effect, or another doubt; inactive = no such curve, though single readings can be large; an effect the other way counts as inactive or inconclusive. Unless noted, % is scaled to controls: 0 for no effect and ±100 for the full control effect.

CCn1cnc2c1c(=O)n(CC(=O)N1c3ccccc3CCC1C)c(=O)n2Cc1ccccc1 (configuration not stated) was read as LDHA inh 1.7.
For COc1ccc(Cc2c(C)nn(-c3nc(C)c(C(=O)Nc4cccc(C(C)=O)c4)s3)c2C)cc1 the results were DT40 TDP1 no CPT 11.6µM*, TDP1 cell CPT 9.2µM* and LDHA inh -7.6.
For CCCCOC(=O)CSc1nc2c(c(=O)[nH]c(=O)n2C)n1C/C=C(\C)Cl the results were DT40 TDP1 no CPT 16.4µM*, Gal4-VP16 FLuc -4.1%, TDP1 cell CPT inconclusive, IL-1B inflam inh 19.6, LDHA inh -1.4 and RORgamma inh 1.0%.
Screening O=C(COc1ccccc1)NCCc1csc(-c2cccnc2)n1 returned LDHA inh -6.5.
Screening Cc1nc2cc(NC(=O)c3nn(Cc4ccccc4)c(=O)c4ccccc34)ccc2o1 returned LDHA inh 6.7.
Screening CCOc1ccc(C2C3=C(CCCC3=O)Nc3nc(-c4ccc(Cl)cc4)nn32)cc1 (configuration not stated) returned LDHA inh 3.4.
O=Cc1ccc(OCc2ccc(Cl)cc2Cl)cc1 was read as LDHA inh 1.9.
For COc1ccccc1CNC(=O)c1cc2c(-c3ccc(Cl)cc3)nn(C)c2s1 the results were DT40 TDP1 no CPT inconclusive, TDP1 cell CPT inconclusive and LDHA inh 0.8.
O=C(COC(=O)C(c1ccccc1)c1ccccc1)NCc1ccco1 was read as DT40 TDP1 no CPT 9.0%, Gal4-VP16 FLuc 17.8µM*, TDP1 cell CPT inconclusive, IL-1B inflam inh 16.0, LDHA inh -1.7 and RORgamma inh inconclusive.
`Cc1cc(C)n(-c2nc(NC(C)C)nc(NC(C)(C)C)n2)n1` gave DT40 TDP1 no CPT 0.794µM*, TDP1 cell CPT 1.26µM* and LDHA inh 0.5.
O=C(NCc1ccccc1)C1CCN(S(=O)(=O)/C=C/c2ccccc2)CC1 was read as LDHA inh -0.2.
COCCNC(=O)C1CCCN(Cc2ccccc2)CC1 (configuration not stated) was read as DT40 TDP1 no CPT 1.0%, TDP1 cell CPT -21.6%, IL-1B inflam inh inconclusive and LDHA inh -1.7.
Screening O=C1CCc2cc(-c3csc(-c4ccc(O)cc4)n3)ccc2N1 returned DT40 TDP1 no CPT 3.16µM*, TDP1 cell CPT 11.2µM* and LDHA inh 3.4.
Screening O=C(Nc1ccc2oc(-c3cccc(I)c3)nc2c1)c1ccc2c(c1)OCO2 returned LDHA inh 0.9.
For CCCCOc1ccc(NC(=O)C(C)Oc2ccccc2F)c2cccnc12 (configuration not stated) the results were LDHA inh 31.4.
`O=C(NCc1ccccc1Cl)c1ccccc1CCc1ccccc1` gave DT40 TDP1 no CPT 16.4µM*, Gal4-VP16 FLuc -9.9%, TDP1 cell CPT inconclusive, IL-1B inflam inh -14.6, LDHA inh -1.5 and RORgamma inh 41.4%.
`S=C(Nc1ccccc1)c1ccccc1` gave LDHA inh -1.5.
CCCCNC(=O)C[C@@H]1C[C@@]2(C(=O)OC)CC(C)(C)CC=C2N(Cc2ccc3c(c2)OCO3)C1=O was read as DT40 TDP1 no CPT inconclusive, TDP1 cell CPT 16.4µM*, IL-1B inflam inh -15.6 and LDHA inh 4.3.
Screening CCc1nn2c(=O)cc(CNc3cccc(C(=O)NCC(F)(F)F)c3)nc2s1 returned LDHA inh 1.2.
For CCC(=O)NC(c1ccc(C)cc1)c1ccc2cccnc2c1O (configuration not stated) the results were DT40 TDP1 no CPT 4.61µM*, Gal4-VP16 FLuc 2.82µM*, TDP1 cell CPT 4.11µM*, IL-1B inflam inh 141.7, LDHA inh 9.1 and RORgamma inh 2.24µM*.
`Cc1cccc(NC(=O)COc2ccc(Br)cc2/C=N/O)c1` gave DT40 TDP1 no CPT -29.7%, Gal4-VP16 FLuc 5.01µM*, TDP1 cell CPT -27.8%, IL-1B inflam inh -1.4, LDHA inh -4.2 and RORgamma inh 5.62µM*.
For CCCCCCNc1nc2c(c(=O)n(C)c(=O)n2C)n1CCC the results were LDHA inh 4.9.
Screening CCOC(=O)C1CCN(C(=O)c2cccc(S(=O)(=O)N3CCCc4ccccc43)c2)CC1 returned DT40 TDP1 no CPT 23.1µM*, TDP1 cell CPT inconclusive, IL-1B inflam inh -6.9 and LDHA inh 3.8.
For CC(C)c1cnc2c(c1SCC(=O)O)c(=O)n(C)c(=O)n2C the results were DT40 TDP1 no CPT 6.3%, TDP1 cell CPT 0.6% and LDHA inh -10.0.
For CC(=O)c1ccc(Nc2nc(-c3sc(C)nc3C)cs2)cc1 the results were DT40 TDP1 no CPT 1.84µM*, TDP1 cell CPT 2.06µM*, IL-1B inflam inh 1.0 and LDHA inh -2.6.
`Fc1ccc(-c2nnc(COc3cccc(Cl)c3)o2)cc1` gave LDHA inh 3.3.
`COc1ccc(N(Cc2cccs2)C(=O)c2ccc(OC)c(Cl)c2)cc1` gave DT40 TDP1 no CPT inconclusive, TDP1 cell CPT inconclusive and LDHA inh -3.2.
For Cc1cc(C)c(-c2cc(NC(=O)CSc3nncn3C)n(-c3ccccc3)n2)cc1C the results were DT40 TDP1 no CPT 20.6µM*, Gal4-VP16 FLuc -3.3%, TDP1 cell CPT 18.4µM*, IL-1B inflam inh -13.0, LDHA inh 0.3 and RORgamma inh 7.5%.
For Cc1cc(C)c(NS(=O)(=O)c2ccc(NC(=O)c3cccs3)cc2)c(C)c1 the results were DT40 TDP1 no CPT -11.1%, Gal4-VP16 FLuc inconclusive, TDP1 cell CPT -4.7%, IL-1B inflam inh -7.1, LDHA inh -0.3 and RORgamma inh inconclusive.
